# Measured values from PMC5540273 (PLoS ONE, 2017).
# Columns and labels:
# Conditions in all cases: concentration: 1 μM, replicates: in singlicate; n = 1
# TRPM6 = system: TRPM6
# TSSK1B = system: TSSK1B
# TSSK3 = system: TSSK3
# TTK = system: TTK
# TXK = system: TXK
# [1] = system: TYK2(JH1domain-catalytic)
# [2] = system: TYK2(JH2domain-pseudokinase)
# TYRO3 = system: TYRO3
# ULK1 = system: ULK1
# ULK2 = system: ULK2
# ULK3 = system: ULK3
# VEGFR2 = system: T1, VEGFR2
# T1 construct: gene KDR
# VPS34 = system: T2, VPS34
# T2 construct: gene PIK3C3
# VRK2 = system: VRK2
# WEE1 = system: WEE1
# WEE2 = system: WEE2
# WNK1 = system: WNK1
# WNK2 = system: WNK2
# WNK3 = system: WNK3
# WNK4 = system: WNK4
# 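Note: KINOMEscan kinase panel screen.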
Structure (SMILES),%Inh (TRPM6),%Inh (TSSK1B),%Inh (TSSK3),%Inh (TTK),%Inh (TXK),%Inh [1],%Inh [2],%Inh (TYRO3),%Inh (ULK1),%Inh (ULK2),%Inh (ULK3),%Inh (VEGFR2),%Inh (VPS34),%Inh (VRK2),%Inh (WEE1),%Inh (WEE2),%Inh (WNK1),%Inh (WNK2),%Inh (WNK3),%Inh (WNK4)
COc1cc2ncn(-c3cc(OCc4ccncc4Br)c(C(N)=O)s3)c2cc1OC [GW854278],0%,0%,0%,0%,21%,0%,5%,11%,2%,0%,36%,31%,58%,24%,0%,18%,19%,35%,64%,0%
O=C(Nc1n[nH]c2nc(-c3ccccc3)c(Cl)cc12)C1CC1 [SB-734909],29%,0%,0%,0%,4%,25%,16%,0%,22%,20%,0%,15%,0%,0%,0%,0%,1%,0%,7%,0%
O=C(NCCNc1ccnc(Nc2ccc(F)cc2)n1)Nc1ccc2c(c1)OCO2 [GSK1379882],26%,0%,24%,15%,100%,21%,28%,0%,0%,0%,21%,9%,0%,0%,13%,6%,5%,18%,30%,12%
COC(=O)c1c(-c2ccccc2)c2cc(Br)ccc2c(=O)n1Cc1ccc(S(C)(=O)=O)cc1,2%,0%,0%,31%,12%,7%,15%,1%,0%,13%,13%,0%,0%,0%,0%,16%,0%,13%,0%,0%
O=C(NCc1cccs1)c1cc(C(=O)c2c(Cl)cccc2Cl)c[nH]1 [GW823670],0%,18%,0%,9%,0%,1%,0%,0%,0%,29%,0%,0%,0%,0%,2%,5%,0%,0%,0%,0%
CN1C(=O)C(Nc2cc(Cl)c(O)c(Cl)c2)=C(c2ccc(Cl)cc2)C1=O [SB-404321],0%,0%,22%,0%,0%,0%,13%,0%,0%,0%,0%,0%,0%,90.3%,0%,15%,0%,35%,0%,0%
COc1cc(OC)cc(-c2cc3cnc(N)nc3nc2NC(=O)NC(C)(C)C)c1,0%,9%,0%,0%,19%,0%,3%,100%,0%,0%,0%,36%,0%,0%,0%,5%,0%,0%,0%,0%
COc1cccc(-n2cnc3c(N)ncnc32)c1 [SKF-97416],65%,0%,21%,44%,11%,83%,40%,0%,45%,39%,27%,15%,45%,8%,2%,0%,7%,0%,38%,43%
CCCNC(=O)Nc1ccc(Oc2ncnc3ccn(C)c23)cc1,0%,0%,0%,0%,0%,13%,22%,0%,14%,10%,30%,13%,34%,0%,0%,13%,0%,3%,0%,0%
C[C@@H]1CC[C@H](C(=O)NC2CCCCC2)CN1c1cc(-c2ccc3c(N)n[nH]c3c2)nc(N)n1 [GSK2291363],16%,31%,31%,16%,6%,0%,23%,0%,6%,0%,11%,8%,31%,0%,34%,26%,16%,4%,21%,0%
CCC(=O)c1c(-c2ccccc2)c2cc(Cl)ccc2c(=O)n1Cc1cc(S(C)(=O)=O)n(CC(F)F)n1,10%,0%,0%,0%,6%,0%,0%,0%,0%,0%,0%,0%,0%,0%,0%,0%,0%,0%,0%,0%
Nc1n[nH]c2nnc(-c3ccccc3)c(-c3ccccc3)c12 [GW554060],0%,13%,20%,0%,12%,34%,55%,10%,27%,8%,16%,0%,0%,18%,44%,9%,3%,41%,18%,14%
Cc1nn2c(=O)cc(N3CCOCC3)nc2n1Cc1cccc(Cl)c1Cl [GSK2342769],0%,0%,6%,0%,13%,10%,4%,0%,17%,0%,11%,0%,95.4%,0%,1%,9%,0%,3%,13%,0%
COc1ccc(CNC(=O)NC2CCN(c3ccnc(Nc4ccc(F)cc4)n3)C2)cc1 (stereo not drawn) [GSK1379706],4%,0%,21%,21%,0%,27%,23%,0%,0%,0%,0%,9%,33%,33%,10%,9%,0%,30%,49%,50%
CCC(=O)c1c(-c2ccccc2)c2cc(Cl)ccc2c(=O)n1Cc1cc(S(C)(=O)=O)n(CCC(C)(C)O)n1,18%,0%,1%,4%,18%,0%,6%,0%,0%,7%,0%,2%,0%,0%,0%,0%,0%,31%,0%,25%
CCc1nc(-c2cccc(C)c2)c(-c2ccncc2)s1,0%,0%,0%,0%,0%,0%,25%,0%,0%,0%,12%,0%,0%,0%,0%,0%,0%,0%,0%,0%
CN1C(=O)C(Nc2ccccc2)=C(c2ccccc2)C1=O [SB-300079],0%,0%,0%,0%,0%,0%,17%,0%,6%,12%,7%,0%,30%,19%,51%,1%,0%,0%,33%,26%
Cc1nnc(-c2ccc3ncn(-c4ccc(S(C)=O)cc4)c3c2)o1 (stereo not drawn),0%,0%,6%,0%,5%,0%,2%,12%,0%,0%,0%,3%,15%,0%,0%,21%,0%,0%,0%,0%
Cl.NS(=O)(=O)c1cccc(Nc2cc(-c3ccc(F)cc3)n[nH]2)c1 [GW824645],0%,0%,0%,0%,0%,0%,9%,0%,15%,47%,12%,35%,29%,18%,0%,0%,35%,0%,25%,13%
Nc1ncnc2c1ncn2-c1cccc2ccccc12 [SKF-97184],39%,0%,0%,23%,0%,68%,37%,0%,24%,16%,30%,0%,56%,29%,0%,0%,15%,0%,29%,15%
COC(=O)c1c(-c2ccccc2)c2cc(Br)ccc2c(=O)n1Cc1ccc(NC(=O)CCC(=O)O)cc1,0%,0%,0%,9%,39%,4%,0%,0%,8%,11%,16%,0%,0%,0%,0%,21%,0%,26%,0%,0%
